Screening results (PubChem)
BoNT A protease = blocks Botulinum neurotoxin A light chain protease; multiplex microsphere protease substrate cleavage, flow cytometry; inhibition, % at 10 µM; actives 0.17% (n = 360,000); AID 588499
Bead autofluor = counter-screen for toxin protease inhibitors: compound fluorescence. fluorescence intensity (concentration not given with the values). actives 3.1% (n = 360,000). compound autofluorescence counterscreen, microsphere flow cytometry; stronger effect = higher value; in the data active = fluorescence intensity above about 16000; inconclusive = no clear call, values can overlap the other calls
Anthrax LF prot = anthrax lethal factor protease inhibition | inhibition, % at 10 µM | AID 588501 | P15917 | multiplex microsphere protease cleavage assay, LF | actives 0.12% (n = 360,000)
BoNT F protease = BoNT F light chain protease inhibition | Multiplex microsphere protease cleavage assay, flow cytometry | actives 0.22% (n = 360,000) | inhibition, % at 10 µM; in the data active = inhibition above about 35%, passing the limit was not always enough; inconclusive = no clear call, values can overlap the other calls
MazF activator = MazEF (E. coli) toxin RNase activation | AID 504720 | actives 0.32% (n = 350,000) | activation, % at 20 µM | FAM/BHQ RNA-DNA oligo cleavage fluorescence, 5 h; in the data active = activation above about 50%
Target sequence (P0AE70 whole entry, looked up): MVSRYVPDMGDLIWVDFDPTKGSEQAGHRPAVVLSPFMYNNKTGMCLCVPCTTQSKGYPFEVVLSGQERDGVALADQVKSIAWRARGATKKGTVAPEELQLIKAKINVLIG
Hits are given with their value; - = inactive; ? = inconclusive; . = not tested or not shown. A selection: hits, their analogues and other compounds. The true share with any hit is near 3.7%. Rule as the data show it, unless noted: active = inhibition above about 30%; inconclusive = no clear call, values can overlap the other calls; inactive = below that.

SMILES	BoNT A protease	Bead autofluor	Anthrax LF prot	BoNT F protease	MazF activator
O=[N+]([O-])c1ccc(C=NNc2ccccc2)cc1	-	-	-	-	-
CCCCC1(Cc2cccc([N+](=O)[O-])c2)C(=O)N(c2ccccc2)N(c2ccccc2)C1=O	-	-	-	-	-
C[C@@H]1CN([C@@H](C)CO)C(=O)c2cc(N(C)C)ccc2O[C@@H](C)CCCCO[C@@H]1CN(C)Cc1ccc2c(c1)OCO2	-	-	-	-	-
CC1CN(C(=O)Nc2ccc3c(c2)OCO3)CC(C)O1 (stereo not given)	-	20354	-	-	-
CN(C(=O)c1cccc(NC(=O)Cc2ccc(NC(=O)C3CCN(C(=O)C4CCCC4)CC3)cc2)c1)C1CCCC1	-	-	-	-	-
Cc1ccc(NC(=O)C2CCCN2C(=O)c2cccs2)cc1C (stereo not given)	.	.	.	.	-
Cc1ccc(-c2nnn(CC(=O)N(CC3CCCO3)C(C(=O)NC3CCCC3)c3ccc(O)cc3)n2)o1 (stereo not given)	-	-	-	-	-
CCOc1ccc(NC(=O)NC2(C(=O)NCc3ccco3)CCCCC2)cc1	-	-	-	-	-
CCOc1ccc(C(=O)NC(C)(C)CC)cc1	-	-	-	-	-
Cc1cccc(NC(=S)N(CCN(C)C)C(C)c2ccccn2)c1 (stereo not given)	-	22805	-	-	-
Cc1nc(NCCCN2CCOCC2)c2cnn(-c3ccccc3)c2n1	-	-	-	-	-
CC(NC(=O)c1ccc(C(C)(C)C)cc1)C(=O)O (stereo not given)	-	21690	-	-	-
CC(C)(C)c1cnnn1-c1ccc(C=O)cc1	-	24224	-	-	-
Cc1n[nH]c(=S)n1/N=C/c1ccccc1OCc1ccc(Cl)cc1	?	19713	-	-	-
Cc1cc(SCC(=O)NCC(c2cccs2)N2CCOCC2)c(C)cc1Br (stereo not given)	-	?	-	-	-
CC(C)(C)c1ccc(C(=O)N2CCC2(C)C(=O)NS(=O)(=O)c2ccc(C#N)cc2)cc1 (stereo not given)	-	-	-	-	.
CC1CCCCN1C(=O)CSc1nc(C2CC2)nc2ccccc12 (stereo not given)	-	-	-	-	-
COc1ccc(Cn2cc(CN(C)C3CN(Cc4cn(Cc5ccc(OC)cc5)nn4)S(=O)(=O)C3)nn2)cc1 (stereo not given)	-	-	-	-	.
O=C(C1CCN(S(=O)(=O)N2CCC3(CC2)OCCO3)CC1)N1CCOCC1	-	-	-	-	-
COc1ccc(S(=O)(=O)N2CCOCC2)cc1NC(=O)c1cc(C)oc1C	-	-	-	-	-
O=C(Nc1ccc2c(c1)OCCO2)c1cccc(S(=O)(=O)N2CCOCC2)c1	-	23080	-	-	-
C/C(=C\C(=O)c1ccc(Cl)cc1)Nc1ccc(N2CCOCC2)cc1	-	16147	-	-	-
CC1CCCCC1n1c(=S)[nH]c2ccccc2c1=O (stereo not given)	-	23138	-	-	-
COc1ccc(NC(=O)N2CCN(c3cccc(C(F)(F)F)c3)CC2)cc1OC	-	19995	-	-	-
COCC(C)NCc1ccc(C)cc1C (stereo not given)	-	18417	-	-	-
SMILES	BoNT A protease	Bead autofluor	Anthrax LF prot	BoNT F protease	MazF activator
Cc1cc2cc(CNC(=O)C3CC3)ccc2n1C	-	-	-	-	-
Cc1ccc2c(c1)CCCN2C(=O)C1CCCO1 (stereo not given)	-	22991	-	-	-
CCC1(CC)C(=O)N(c2ccccc2)C(=N)N(c2ccccc2)C1=O	-	-	-	-	-
COc1ccc(CN(C)C(=O)c2cccc(NC(=O)CC3SC(N4CCCCC4)=NC3=O)c2)c(OC)c1 (stereo not given)	-	-	-	-	-
COc1ccc(C2=NOC(C(=O)NCCN3CCOCC3)C2)cc1 (stereo not given)	-	21268	-	-	-
CCOC(=O)c1ccc(-n2c(N)c(C(=O)NCc3ccco3)sc2=S)cc1	-	23235	-	-	-
O=C1CN(C(=O)CSc2nnnn2-c2ccc(Cl)cc2)c2ccccc2N1	?	21884	-	-	-
COc1cccc(C(=O)CN(C(=O)c2ccc(Cl)c(Cl)c2)N2C(=O)C3CCCCC3C2=O)c1 (stereo not given)	-	17192	-	-	-
O=S(=O)(c1ccc(-c2nc3ccccc3s2)cc1)N1CCCC1	-	-	-	-	-
CCOc1cc(C(=O)Nc2cnccn2)cc(OCC)c1OCC	-	20443	-	-	-
CC(=O)C(Sc1ncnc2sc3c(c12)CCCC3)C(C)=O	-	-	-	-	-
CN(C)Cc1c(O)ccc2occ(C(=O)c3ccccc3)c12	-	22642	-	-	-
COC(=O)CCC(=O)c1oc2ccc(Br)cc2c1N	-	16549	-	-	-
Cc1cc(C)c(C)c(S(=O)(=O)NCC(=O)N2CCCC2)c1C	-	20412	-	-	-
CC(C)N1CCC1(C)C(=O)Nc1cc(-c2ccccc2)nn1C (stereo not given)	-	-	-	-	.
Cc1cc(C)c(C#N)c(N2CCN(Cc3ccccc3)CC2)n1	-	23816	-	-	-
CCc1cc(C(=O)NNC(=S)Nc2cc(C)ccc2C)cs1	-	23483	-	-	-
O=C1CC(c2ccc(S(=O)(=O)NCCOc3ccccc3)cc2)CN1 (stereo not given)	-	21883	-	-	-
Cc1onc(-c2ccccc2)c1C(=O)OCC(=O)N1CCCCC1	-	-	-	-	-
CCC(C)(C)n1nnnc1C(c1cc2cc(OC)c(OC)cc2[nH]c1=O)N1CCc2ccccc21 (stereo not given)	-	24005	-	-	-
CCN(CC)CCCNC(=O)c1ccc(S(=O)(=O)Nc2ccc(C)c(C)c2)cc1	-	-	-	-	-
O=c1c(O)c(-c2ccc(O)c(O)c2)oc2cc(O)ccc12	-	-	-	-	57.8
Cc1cc2c(ncn2Cc2ccccc2)c([N+](=O)[O-])c1C	-	22108	-	-	-
O=C(CCN1C(=O)c2ccccc2C1=O)Nc1ccccc1C(F)(F)F	-	-	-	-	-
COc1ccc(C(CNC(=O)c2ccc(C)c(S(=O)(=O)N3CCCCC3)c2)N(C)C)cc1OC (stereo not given)	-	-	-	-	-
SMILES	BoNT A protease	Bead autofluor	Anthrax LF prot	BoNT F protease	MazF activator
CCOc1ccc(CCNC(=O)COC(=O)CCc2cc(OC)c(OC)c(OC)c2)cc1OCC	?	?	?	?	-
CCOC(=O)[C@]12CCCC=C1N(Cc1ccc(Cl)cc1Cl)C(=O)[C@H](CC(=O)N1CCCC1)C2	-	-	-	-	.
CC(=O)N1CCN(C(=O)c2ccc(-n3c(C)ccc3C)cc2)CC1	-	-	-	-	-
CCOC(=O)C1CCN(Cc2ccc(F)cc2F)CC1	-	-	-	-	-
COc1ccc(NS(=O)(=O)c2ccc(-n3nnc4ccccc43)c([N+](=O)[O-])c2)cc1	-	21241	-	-	-
Cc1ccc(C)c(NC(=O)c2cnc3n(c2=O)CCS3)c1	-	-	-	-	-
CCn1c(SCC(=O)Nc2ccc(C(C)=O)cc2)nc2nc3c(cc2c1=O)CCCC3	?	23239	-	-	-
